# Assay results as given in PubChem BioAssay.
# The source made the active and inactive calls.
# Key:
# [1] = small molecules captured by biotinylated probe aFSTL3 – biochemical, small-molecule microarray, fluorescence 635/667, stem cell growth factor project, primary screen (AID 1064); settings: higher = more signal;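 further: measures binding of the biotinylated anti-FSTL3 antibody to printed compounds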
# [2] = binders from COS7 lysate, DM2A8 probe, primary screen, torsin A project, cell lysate, small-molecule microarray, fluorescence 635/667 (AID 1065); settings: higher = more signal, COS7 lysate expressing mutant human TOR1A
# [3] = small molecules captured by biotinylated probe aFGF2 – biochemical, small-molecule microarray, fluorescence 635/667, stem cell growth factor project, primary screen (AID 1067); settings: higher = more signal;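 further: measures binding of biotinylated aFGF2 protein to printed compounds on slides; z-score merges feature fluorescence and signal-to-noise across triplicate slides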
# [4] = small molecules captured by biotinylated probe aFGF10 – biochemical, small-molecule microarray, fluorescence 635/667, stem cell growth factor project, primary screen (AID 1071); settings: higher = more signal;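 further: score merges 667 nm spot intensity and signal to noise from triplicate slides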
# [5] = molecular target: Neurogenic locus notch homolog protein 2 (Homo sapiens) (UniProt Q04721); experiment: small molecules binding Notch2 protein – biochemical, small-molecule microarray, 635 nm fluorescence, stem cell growth factors, primary screen (AID 1073); settings: higher = more signal
# Neurogenic locus notch homolog protein 2 (Homo sapiens), sequence (Q04721 whole entry, looked up, canonical isoform): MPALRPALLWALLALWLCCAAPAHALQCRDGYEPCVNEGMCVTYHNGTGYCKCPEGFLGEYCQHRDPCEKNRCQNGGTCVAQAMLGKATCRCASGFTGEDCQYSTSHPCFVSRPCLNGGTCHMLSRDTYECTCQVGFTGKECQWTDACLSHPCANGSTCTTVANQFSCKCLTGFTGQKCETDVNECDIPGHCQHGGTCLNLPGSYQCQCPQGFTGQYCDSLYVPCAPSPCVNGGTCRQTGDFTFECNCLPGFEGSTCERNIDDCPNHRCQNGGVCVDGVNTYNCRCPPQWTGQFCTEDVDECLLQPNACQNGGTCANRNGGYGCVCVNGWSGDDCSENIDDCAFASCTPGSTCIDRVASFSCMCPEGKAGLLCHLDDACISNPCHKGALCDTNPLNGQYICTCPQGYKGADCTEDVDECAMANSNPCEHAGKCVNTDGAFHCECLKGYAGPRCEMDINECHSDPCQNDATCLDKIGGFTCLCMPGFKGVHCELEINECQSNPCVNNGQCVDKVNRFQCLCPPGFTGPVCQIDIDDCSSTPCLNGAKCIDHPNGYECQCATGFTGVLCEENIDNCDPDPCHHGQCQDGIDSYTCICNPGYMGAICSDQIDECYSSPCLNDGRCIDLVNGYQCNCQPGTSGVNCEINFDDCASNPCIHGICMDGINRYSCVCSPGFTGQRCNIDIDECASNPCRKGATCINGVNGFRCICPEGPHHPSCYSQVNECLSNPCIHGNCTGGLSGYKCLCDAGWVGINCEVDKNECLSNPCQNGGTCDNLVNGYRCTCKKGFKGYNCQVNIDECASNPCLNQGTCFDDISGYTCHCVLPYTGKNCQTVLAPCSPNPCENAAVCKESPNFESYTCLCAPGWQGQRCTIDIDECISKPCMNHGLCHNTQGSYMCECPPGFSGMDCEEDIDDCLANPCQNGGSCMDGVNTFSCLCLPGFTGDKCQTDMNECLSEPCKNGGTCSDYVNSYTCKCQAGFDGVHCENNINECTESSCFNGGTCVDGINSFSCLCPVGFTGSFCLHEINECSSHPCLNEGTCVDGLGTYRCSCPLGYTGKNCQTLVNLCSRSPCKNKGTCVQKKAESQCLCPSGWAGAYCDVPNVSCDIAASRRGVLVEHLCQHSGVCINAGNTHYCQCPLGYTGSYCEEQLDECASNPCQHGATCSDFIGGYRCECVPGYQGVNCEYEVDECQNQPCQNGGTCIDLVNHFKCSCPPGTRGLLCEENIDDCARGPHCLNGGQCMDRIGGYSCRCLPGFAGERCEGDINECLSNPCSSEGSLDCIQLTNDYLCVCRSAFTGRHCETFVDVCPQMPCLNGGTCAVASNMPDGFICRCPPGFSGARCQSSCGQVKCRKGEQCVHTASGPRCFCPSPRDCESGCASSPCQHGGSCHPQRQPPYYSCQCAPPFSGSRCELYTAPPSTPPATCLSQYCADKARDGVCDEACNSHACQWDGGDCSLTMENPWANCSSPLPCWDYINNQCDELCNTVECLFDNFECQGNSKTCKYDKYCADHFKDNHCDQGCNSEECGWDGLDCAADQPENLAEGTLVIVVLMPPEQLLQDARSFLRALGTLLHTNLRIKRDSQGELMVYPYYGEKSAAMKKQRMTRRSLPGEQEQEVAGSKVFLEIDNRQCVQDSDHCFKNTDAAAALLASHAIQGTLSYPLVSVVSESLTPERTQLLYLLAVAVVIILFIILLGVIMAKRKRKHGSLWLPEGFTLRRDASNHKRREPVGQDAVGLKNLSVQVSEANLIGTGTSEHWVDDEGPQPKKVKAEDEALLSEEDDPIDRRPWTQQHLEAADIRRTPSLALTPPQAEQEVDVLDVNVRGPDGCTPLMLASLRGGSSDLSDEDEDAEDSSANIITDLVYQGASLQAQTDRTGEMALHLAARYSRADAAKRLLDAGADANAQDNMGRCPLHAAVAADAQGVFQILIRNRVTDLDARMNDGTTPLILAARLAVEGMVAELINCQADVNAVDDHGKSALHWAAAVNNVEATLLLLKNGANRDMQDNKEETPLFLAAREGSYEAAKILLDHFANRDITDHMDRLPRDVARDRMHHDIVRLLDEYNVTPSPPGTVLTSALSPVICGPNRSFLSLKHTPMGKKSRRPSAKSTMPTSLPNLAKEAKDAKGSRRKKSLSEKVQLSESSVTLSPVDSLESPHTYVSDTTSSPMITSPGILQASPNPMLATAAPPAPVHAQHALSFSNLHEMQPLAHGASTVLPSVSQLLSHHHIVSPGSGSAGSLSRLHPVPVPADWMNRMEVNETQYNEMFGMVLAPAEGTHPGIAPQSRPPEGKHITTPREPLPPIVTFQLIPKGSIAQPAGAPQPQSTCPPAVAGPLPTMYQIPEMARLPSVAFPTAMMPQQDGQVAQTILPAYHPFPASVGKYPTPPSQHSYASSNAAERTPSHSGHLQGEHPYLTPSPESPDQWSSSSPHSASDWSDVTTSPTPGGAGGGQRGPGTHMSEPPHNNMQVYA
# [6] = molecular target: Pro-neuregulin-1, membrane-bound isoform (Homo sapiens) (UniProt Q02297); experiment: small molecules binding neuregulin-1 protein – biochemical, small-molecule microarray, fluorescence 635/667, psychiatric disease protein project, primary screen (AID 1075); settings: NRG1 binding, 635 nm fluorescence, higher = more signal;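 further: score combines 667 nm spot fluorescence with signal to noise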
# Pro-neuregulin-1, membrane-bound isoform (Homo sapiens), sequence (Q02297 whole entry, looked up, the tested form may be a part, canonical isoform): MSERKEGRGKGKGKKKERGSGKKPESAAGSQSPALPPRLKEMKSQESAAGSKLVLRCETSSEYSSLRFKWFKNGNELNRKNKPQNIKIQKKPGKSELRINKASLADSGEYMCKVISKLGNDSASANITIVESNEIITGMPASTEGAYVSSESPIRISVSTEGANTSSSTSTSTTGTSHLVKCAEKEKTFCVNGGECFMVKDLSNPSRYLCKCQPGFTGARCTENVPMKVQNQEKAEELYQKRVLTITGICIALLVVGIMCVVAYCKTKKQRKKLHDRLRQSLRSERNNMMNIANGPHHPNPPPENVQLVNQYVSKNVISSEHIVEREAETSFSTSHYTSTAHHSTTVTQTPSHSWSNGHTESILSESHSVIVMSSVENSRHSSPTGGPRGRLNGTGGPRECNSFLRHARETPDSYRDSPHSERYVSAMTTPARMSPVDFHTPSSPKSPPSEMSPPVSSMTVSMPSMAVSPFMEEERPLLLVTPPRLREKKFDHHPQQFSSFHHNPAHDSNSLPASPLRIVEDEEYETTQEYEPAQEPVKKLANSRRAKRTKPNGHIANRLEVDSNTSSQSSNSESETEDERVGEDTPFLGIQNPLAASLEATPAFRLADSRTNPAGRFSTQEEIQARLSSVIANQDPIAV
# [7] = test system: Neuregulin-1 EGF-like domain; experiment: small molecules binding NRG1 EGF domain – biochemical, small-molecule microarray, 635 nm fluorescence, primary screen (AID 1081); settings: higher = more signal;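 further: binding of the protein to compounds printed on small-molecule microarray slides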
# [8] = FRG1 expression reporter modulators in myotubes – cell-based, C2C12 myotubes, firefly/Renilla luciferase, luminescence, FRG1 inhibition for FSHD, primary screen (AID 1084); settings: FRG1 promoter luciferase, higher = more signal, called active from +8 up or from −8 down
# [9] = small molecules captured by biotinylated probe aFST – biochemical, small-molecule microarray, fluorescence 635/667, stem cell growth factor project, primary screen (AID 1086); settings: higher = more signal;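 further: score merges 667 nm fluorescence with signal-to-noise of each printed compound spot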
# [10] = binders of probe aHhip on microarray, primary screen, stem cell growth factor project, biochemical, small-molecule microarray, fluorescence 635/667 (AID 1087); settings: higher = more signal;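 further: score merges spot fluorescence at 667nm with spot signal to noise ratio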
SMILES,composite z-score [1],composite z-score [2],composite z-score [3],composite z-score [4],composite z-score [5],composite z-score [6],composite z-score [7],z-score [8],composite z-score [9],composite z-score [10]
COC(=O)c1c(CC[C@@H](CO)NC(=O)N[C@@H](Cc2ccccc2)Cn2cc(-c3ccccn3)nn2)oc(C(=O)N2CCOCC2)c1C(=O)OC,-0.39,-0.451,-0.0348,0.218,0.303,-0.0149,0.734,0.183 (inactive),0.128,-0.356
NC(=O)[C@@H]1[C@H]2C(=O)O[C@H](c3ccccc3)[C@H](c3ccccc3)N2[C@H](c2ccc(O)cc2)[C@@]12C(=O)Nc1ccc(C#CC3=CCCCC3)cc12,-0.542,0.103,-0.222,0.604,-0.173,1.68,1.15,0.009 (inactive),-0.21,-0.357
NCCCCCNC(=O)[C@H]1C[C@H]2C(=O)N[C@@H](Cc3ccccc3)C(=O)N2[C@H]1c1cccc(OCCO)c1,2.24,0.387,0.0364,0.116,0.352,2.05,0.408,1.27 (inactive),1.04,0.705
COCCOC(=O)N1C(=O)[C@@]2(c3cc(C#CCCO)ccc31)[C@H](c1ccc(OCCO)cc1)N1[C@H](c3ccccc3)[C@H](c3ccccc3)OC(=O)[C@H]1[C@@H]2C(N)=O,-0.139,0.947,-0.0182,0.916,1.16,0.741,1.23,-0.485 (inactive),0.177,-0.239
CCCCC(O)C1C=CC2C(=O)N(C)C(=O)C2N1N1CCCCC1 (stereo not given),0.515,0.314,0.0311,0.591,1.56,1.12,1.42,0.733 (inactive),1.3,-0.0618
COC(=O)[C@@]1(Cc2ccc(F)cc2)[C@H]2c3cc(C(=O)N(C)C)n(Cc4ccc(C)o4)c3C[C@H]2CN1C(=O)c1ccccc1,2.58,3.31,0.62,0.0793,0.0386,1.8,1.13,0.626 (inactive),2.31,0.683
COC(=O)[C@@]1(Cc2ccccc2)[C@H]2c3cc(C(=O)N(C)C)n(CCc4c[nH]c5ccc(O)cc45)c3C[C@H]2CN1C(=O)c1ccccc1,0.808,-0.0685,0.0518,0.188,0.832,-0.198,1.29,0.688 (inactive),1.21,-0.191
CC(CO)N1C(=O)[C@@H]2C3C(=O)OCCC/C=C\[C@H]3OC23C=CCN(CCN2CCOCC2)C(=O)[C@@H]13 (stereo not given in full),-0.547,0.163,-0.139,0.38,-0.59,-0.31,0.47,-0.55 (inactive),-0.28,-0.212
COCCCNC(=O)[C@@H]1c2ccccc2C(=O)N(Cc2ccccc2)[C@H]1c1ccc(CO)cc1,0.0981,0.361,-0.0952,0.12,0.712,0.943,0.565,-0.179 (inactive),0.418,0.253
COC(=O)[C@@]1(Cc2ccc(OC)cc2)[C@H]2c3cc(C(=O)N4CCCC4)n(Cc4nc5ccccc5[nH]4)c3C[C@H]2CN1C(=O)c1ccccc1,1.13,0.572,0.417,1,1.82,2.11,1.14,4.38 (inactive),1.65,-0.229
